Our source for the inhibition values is ChEMBL document CHEMBL1961873, “Compounds: GSK PKIS; Assays: Nanosyn kinase panel” (2012).

Assay [1] deals with Death-associated protein kinase 1 (Homo sapiens) (UniProt P53355). The note with it: at 1 µM.
For assay [2], the target named is T1, Serine/threonine-protein kinase DCLK2 (Homo sapiens) (UniProt Q8N568).
T1 sequence (whole entry): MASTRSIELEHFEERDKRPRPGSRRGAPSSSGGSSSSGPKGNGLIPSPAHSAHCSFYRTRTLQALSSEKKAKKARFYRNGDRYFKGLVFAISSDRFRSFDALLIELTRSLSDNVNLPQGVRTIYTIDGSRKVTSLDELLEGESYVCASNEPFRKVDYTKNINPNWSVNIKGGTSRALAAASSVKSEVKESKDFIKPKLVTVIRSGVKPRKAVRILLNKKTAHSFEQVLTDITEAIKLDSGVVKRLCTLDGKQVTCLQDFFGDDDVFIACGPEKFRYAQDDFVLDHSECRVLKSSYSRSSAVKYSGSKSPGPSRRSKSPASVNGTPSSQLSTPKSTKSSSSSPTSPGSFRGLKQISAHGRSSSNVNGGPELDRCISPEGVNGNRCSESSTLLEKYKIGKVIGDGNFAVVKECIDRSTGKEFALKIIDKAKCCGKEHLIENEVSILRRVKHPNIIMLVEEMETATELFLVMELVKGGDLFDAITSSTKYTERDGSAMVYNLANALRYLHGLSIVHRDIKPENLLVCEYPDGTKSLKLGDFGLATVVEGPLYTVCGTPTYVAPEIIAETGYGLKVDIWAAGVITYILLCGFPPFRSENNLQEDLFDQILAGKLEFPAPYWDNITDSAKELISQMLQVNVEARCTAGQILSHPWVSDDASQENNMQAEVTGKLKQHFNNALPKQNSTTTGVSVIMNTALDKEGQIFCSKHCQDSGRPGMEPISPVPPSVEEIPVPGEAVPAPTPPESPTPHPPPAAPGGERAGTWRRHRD
The note with it: at 0.1 µM.

The target of assay [3] is T1, Serine/threonine-protein kinase DCLK2 (Homo sapiens). The note with it: at 1 µM.
The target in assay [4] is MAP kinase-activated protein kinase 2 (Homo sapiens) (UniProt P49137). The note with it: at 0.1 µM.
Sequence of MAP kinase-activated protein kinase 2 (Homo sapiens) (P49137 whole entry, looked up): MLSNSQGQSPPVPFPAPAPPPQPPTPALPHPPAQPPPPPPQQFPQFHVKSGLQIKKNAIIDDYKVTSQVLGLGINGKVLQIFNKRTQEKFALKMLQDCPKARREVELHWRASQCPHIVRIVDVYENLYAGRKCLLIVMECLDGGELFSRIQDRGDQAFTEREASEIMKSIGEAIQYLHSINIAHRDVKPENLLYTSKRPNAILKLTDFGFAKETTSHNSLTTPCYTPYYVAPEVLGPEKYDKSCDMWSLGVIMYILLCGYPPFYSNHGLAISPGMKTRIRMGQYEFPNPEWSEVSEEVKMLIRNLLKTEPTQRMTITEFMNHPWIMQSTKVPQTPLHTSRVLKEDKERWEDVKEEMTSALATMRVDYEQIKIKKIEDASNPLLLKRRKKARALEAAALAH
Assay [5] has the same target. Particulars: at 1 µM.
For assay [6], the target named is MAP kinase-activated protein kinase 3 (Homo sapiens) (UniProt Q16644). Particulars: at 0.1 µM.
Sequence of MAP kinase-activated protein kinase 3 (Homo sapiens) (Q16644 whole entry, looked up): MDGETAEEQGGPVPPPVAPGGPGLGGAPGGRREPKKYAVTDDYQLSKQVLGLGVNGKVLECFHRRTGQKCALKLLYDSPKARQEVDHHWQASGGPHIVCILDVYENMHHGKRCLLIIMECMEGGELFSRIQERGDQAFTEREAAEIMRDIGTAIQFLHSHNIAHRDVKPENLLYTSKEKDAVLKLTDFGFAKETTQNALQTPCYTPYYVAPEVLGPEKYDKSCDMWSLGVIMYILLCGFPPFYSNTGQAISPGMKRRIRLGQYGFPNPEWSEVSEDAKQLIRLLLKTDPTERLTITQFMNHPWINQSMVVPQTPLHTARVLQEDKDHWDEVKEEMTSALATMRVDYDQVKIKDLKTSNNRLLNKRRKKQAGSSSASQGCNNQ
Assay [7] shares this target. The note with it: at 1 µM.
Assay [8] concerns the target Serine/threonine-protein kinase MARK1 (Homo sapiens) (UniProt Q9P0L2). The note with it: at 0.1 µM.
Assay [9] shares this target. Particulars: at 1 µM.
Assay [10] addresses MAP/microtubule affinity-regulating kinase 3 (Homo sapiens) (UniProt P27448). Particulars: at 0.1 µM.
Assay [11] shares this target. The note with it: at 1 µM.
The target of assay [12] is T2, MAP/microtubule affinity-regulating kinase 4 (Homo sapiens) (UniProt Q96L34).
T2 sequence (whole entry): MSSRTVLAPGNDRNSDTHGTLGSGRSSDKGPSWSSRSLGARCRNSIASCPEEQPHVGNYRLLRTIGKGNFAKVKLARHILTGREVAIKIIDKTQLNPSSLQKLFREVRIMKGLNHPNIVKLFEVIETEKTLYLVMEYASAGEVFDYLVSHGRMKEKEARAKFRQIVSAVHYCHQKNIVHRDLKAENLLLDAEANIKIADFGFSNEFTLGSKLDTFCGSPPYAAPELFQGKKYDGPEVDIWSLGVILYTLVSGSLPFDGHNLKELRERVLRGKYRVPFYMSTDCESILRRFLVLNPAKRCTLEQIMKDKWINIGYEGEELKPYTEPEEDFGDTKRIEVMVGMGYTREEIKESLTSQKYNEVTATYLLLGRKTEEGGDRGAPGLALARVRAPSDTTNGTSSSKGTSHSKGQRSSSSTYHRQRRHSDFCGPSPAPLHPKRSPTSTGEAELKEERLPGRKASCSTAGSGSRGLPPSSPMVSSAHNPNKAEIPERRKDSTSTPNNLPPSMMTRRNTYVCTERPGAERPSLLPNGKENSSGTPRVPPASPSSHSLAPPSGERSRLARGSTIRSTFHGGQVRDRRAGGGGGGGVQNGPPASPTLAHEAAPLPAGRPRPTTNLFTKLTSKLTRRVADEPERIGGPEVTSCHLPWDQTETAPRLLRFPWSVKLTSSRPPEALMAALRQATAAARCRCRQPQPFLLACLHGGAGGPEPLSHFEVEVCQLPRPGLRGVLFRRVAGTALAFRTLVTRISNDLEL
Particulars: at 0.1 µM.

Assay [13] has as its target T2, MAP/microtubule affinity-regulating kinase 4 (Homo sapiens). The note with it: at 1 µM.
Assay [14] concerns the target Maternal embryonic leucine zipper kinase (Homo sapiens) (UniProt Q14680). Particulars: at 0.1 µM.
For assay [15] the target is unchanged. The note with it: at 1 µM.
For assay [16], the target named is MAP kinase-interacting serine/threonine-protein kinase 1 (Homo sapiens) (UniProt Q9BUB5). The note with it: at 0.1 µM.
Sequence of MAP kinase-interacting serine/threonine-protein kinase 1 (Homo sapiens) (Q9BUB5 whole entry, looked up): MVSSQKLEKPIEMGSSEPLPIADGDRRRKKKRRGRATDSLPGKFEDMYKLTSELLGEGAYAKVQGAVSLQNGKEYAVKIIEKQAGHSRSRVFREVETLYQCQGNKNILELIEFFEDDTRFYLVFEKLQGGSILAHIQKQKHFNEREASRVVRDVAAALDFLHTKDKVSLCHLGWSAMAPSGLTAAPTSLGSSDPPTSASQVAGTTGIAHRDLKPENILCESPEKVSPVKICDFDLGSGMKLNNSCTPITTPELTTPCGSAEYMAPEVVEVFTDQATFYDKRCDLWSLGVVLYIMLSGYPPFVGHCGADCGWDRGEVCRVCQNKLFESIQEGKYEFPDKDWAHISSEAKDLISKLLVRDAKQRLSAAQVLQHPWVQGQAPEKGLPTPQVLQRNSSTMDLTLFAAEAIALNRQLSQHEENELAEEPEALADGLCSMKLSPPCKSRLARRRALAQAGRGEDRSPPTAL
Assay [17] has the same target. Particulars: at 1 µM.
For assay [18], the target named is MAP kinase-interacting serine/threonine-protein kinase 2 (Homo sapiens) (UniProt Q9HBH9). Particulars: at 0.1 µM.
Sequence of MAP kinase-interacting serine/threonine-protein kinase 2 (Homo sapiens) (Q9HBH9 whole entry, looked up): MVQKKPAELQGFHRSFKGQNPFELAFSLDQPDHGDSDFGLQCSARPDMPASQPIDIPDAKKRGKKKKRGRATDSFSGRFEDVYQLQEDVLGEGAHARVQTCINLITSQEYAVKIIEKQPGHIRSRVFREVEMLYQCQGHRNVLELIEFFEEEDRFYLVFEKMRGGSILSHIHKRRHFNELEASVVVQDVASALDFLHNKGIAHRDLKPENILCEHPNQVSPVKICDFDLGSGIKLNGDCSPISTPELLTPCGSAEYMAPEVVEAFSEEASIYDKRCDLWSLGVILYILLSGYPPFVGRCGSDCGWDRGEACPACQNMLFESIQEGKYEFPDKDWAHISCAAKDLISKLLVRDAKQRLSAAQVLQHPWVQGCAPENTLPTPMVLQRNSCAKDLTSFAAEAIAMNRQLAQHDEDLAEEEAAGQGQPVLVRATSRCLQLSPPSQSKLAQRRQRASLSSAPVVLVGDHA
For assay [19] the target is unchanged. Particulars: at 1 µM.
In assay [20] the target is Serine/threonine-protein kinase MARK2 (Homo sapiens) (UniProt Q7KZI7). The note with it: at 0.1 µM.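 Note: mean percent inhibition of PAR-1Balpha kinase activity, reported from the GSK PKIS screen.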

Structures are written as SMILES.

Sequence of Maternal embryonic leucine zipper kinase (Homo sapiens) (Q14680 whole entry, looked up): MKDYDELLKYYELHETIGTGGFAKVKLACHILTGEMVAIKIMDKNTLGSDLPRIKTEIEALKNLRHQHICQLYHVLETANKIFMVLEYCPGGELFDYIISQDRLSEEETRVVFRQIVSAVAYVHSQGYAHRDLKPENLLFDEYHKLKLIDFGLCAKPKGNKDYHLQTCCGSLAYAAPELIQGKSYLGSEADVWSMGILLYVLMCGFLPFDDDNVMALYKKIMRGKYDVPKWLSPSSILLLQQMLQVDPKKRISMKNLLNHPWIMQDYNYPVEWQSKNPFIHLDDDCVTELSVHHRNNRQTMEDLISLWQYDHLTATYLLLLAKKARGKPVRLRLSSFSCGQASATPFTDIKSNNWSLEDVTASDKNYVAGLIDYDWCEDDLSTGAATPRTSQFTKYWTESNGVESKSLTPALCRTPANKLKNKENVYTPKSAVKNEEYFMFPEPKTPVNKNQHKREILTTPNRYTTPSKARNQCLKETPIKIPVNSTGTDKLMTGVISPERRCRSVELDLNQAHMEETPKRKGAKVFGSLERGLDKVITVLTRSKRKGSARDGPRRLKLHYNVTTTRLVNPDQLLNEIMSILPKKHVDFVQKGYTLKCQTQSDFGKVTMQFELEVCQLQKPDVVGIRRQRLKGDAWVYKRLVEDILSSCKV
Sequence of Death-associated protein kinase 1 (Homo sapiens) (P53355 whole entry, looked up): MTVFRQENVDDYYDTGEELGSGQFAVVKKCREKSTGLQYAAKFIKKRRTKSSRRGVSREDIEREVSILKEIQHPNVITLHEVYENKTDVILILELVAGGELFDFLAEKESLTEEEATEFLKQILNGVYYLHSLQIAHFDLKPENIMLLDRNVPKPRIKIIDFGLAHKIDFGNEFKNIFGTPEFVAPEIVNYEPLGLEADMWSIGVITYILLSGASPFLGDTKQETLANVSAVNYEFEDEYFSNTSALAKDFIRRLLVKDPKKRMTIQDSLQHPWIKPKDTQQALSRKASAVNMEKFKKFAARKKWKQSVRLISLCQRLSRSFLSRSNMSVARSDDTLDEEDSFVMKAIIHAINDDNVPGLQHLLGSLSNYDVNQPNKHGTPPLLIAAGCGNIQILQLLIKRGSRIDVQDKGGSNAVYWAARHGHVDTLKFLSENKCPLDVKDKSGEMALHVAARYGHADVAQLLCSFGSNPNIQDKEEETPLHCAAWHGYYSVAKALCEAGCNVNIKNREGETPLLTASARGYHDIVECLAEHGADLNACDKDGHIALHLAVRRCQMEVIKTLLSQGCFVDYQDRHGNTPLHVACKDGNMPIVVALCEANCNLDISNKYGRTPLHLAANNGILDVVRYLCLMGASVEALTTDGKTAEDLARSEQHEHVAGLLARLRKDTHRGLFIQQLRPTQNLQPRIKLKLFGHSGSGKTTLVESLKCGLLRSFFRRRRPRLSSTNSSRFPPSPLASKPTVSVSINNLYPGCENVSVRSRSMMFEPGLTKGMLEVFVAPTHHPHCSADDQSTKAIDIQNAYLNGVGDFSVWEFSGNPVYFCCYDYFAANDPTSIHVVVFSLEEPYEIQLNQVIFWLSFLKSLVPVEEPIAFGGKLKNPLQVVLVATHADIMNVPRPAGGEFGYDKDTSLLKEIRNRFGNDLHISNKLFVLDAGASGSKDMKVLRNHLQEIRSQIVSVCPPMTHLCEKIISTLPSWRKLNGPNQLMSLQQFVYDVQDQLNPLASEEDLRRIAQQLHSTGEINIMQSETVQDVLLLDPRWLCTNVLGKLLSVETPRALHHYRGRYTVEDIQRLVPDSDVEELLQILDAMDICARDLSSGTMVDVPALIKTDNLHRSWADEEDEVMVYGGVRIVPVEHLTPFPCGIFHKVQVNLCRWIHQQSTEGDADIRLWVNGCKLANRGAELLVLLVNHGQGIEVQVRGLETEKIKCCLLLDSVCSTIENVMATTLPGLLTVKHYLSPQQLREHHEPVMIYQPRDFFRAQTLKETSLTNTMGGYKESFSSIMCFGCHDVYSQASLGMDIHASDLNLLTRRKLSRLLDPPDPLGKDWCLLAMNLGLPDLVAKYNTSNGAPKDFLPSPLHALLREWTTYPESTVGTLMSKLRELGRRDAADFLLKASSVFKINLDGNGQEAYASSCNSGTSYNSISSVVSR
Sequence of Serine/threonine-protein kinase MARK1 (Homo sapiens) (Q9P0L2 whole entry, looked up): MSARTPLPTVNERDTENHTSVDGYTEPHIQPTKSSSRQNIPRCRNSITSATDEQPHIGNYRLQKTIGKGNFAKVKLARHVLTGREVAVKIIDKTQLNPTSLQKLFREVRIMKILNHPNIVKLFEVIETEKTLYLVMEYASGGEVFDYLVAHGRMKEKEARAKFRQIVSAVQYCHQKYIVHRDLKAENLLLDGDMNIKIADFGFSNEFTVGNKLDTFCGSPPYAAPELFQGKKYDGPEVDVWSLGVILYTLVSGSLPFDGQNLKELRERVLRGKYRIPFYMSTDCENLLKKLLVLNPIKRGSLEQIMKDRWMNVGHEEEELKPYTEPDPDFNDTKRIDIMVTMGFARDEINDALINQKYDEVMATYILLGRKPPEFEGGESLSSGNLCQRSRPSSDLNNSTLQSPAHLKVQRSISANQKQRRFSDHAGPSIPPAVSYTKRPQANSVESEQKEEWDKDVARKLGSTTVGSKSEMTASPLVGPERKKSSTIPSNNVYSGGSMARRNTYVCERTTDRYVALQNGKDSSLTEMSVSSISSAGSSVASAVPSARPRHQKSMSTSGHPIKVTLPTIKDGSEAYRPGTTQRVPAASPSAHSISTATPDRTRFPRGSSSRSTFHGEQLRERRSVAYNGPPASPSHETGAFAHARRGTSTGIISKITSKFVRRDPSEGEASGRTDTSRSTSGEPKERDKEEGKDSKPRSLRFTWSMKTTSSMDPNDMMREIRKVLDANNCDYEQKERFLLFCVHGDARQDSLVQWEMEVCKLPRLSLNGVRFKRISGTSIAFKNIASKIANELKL

Broadly, the inhibition is the drop in the measured response relative to a control, in per cent. In the case of `[O-][S+]1CCN(Cc2ccc(-c3ccc4ncnc(Nc5ccc(OCc6cccc(F)c6)c(Cl)c5)c4c3)o2)CC1`, the inhibition in assay [1] is 6.25%; in [2] it was 0.51%; in [3], 2.24%; in [4], 1.68%; in assay [5] it was 1.59%; in assay [6], 7.01%. Besides, the inhibition in [7] came out at 7.37%; in assay [8], 4.1%; in [9], 3.65%; in assay [10], 3.31%; in [11] it was 1.78%; in assay [12], 3.49%. Besides, the inhibition in [13] was found to be 3.99%; in assay [14] it was 7.16%; in assay [15] it was 5.89%; in [16], 2.71%; in [17] it was 6.2%; in assay [18], 1.46%. Also, the inhibition stood at 6.51% in [19] and 2.19% in [20].
For the compound `CCN(CC)S(=O)(=O)c1ccc(OC)c(Nc2ncc(-c3ccccc3)o2)c1`, the inhibition was found to be 4.29% in assay [1]; 2.03% in assay [2]; 3.38% in [3]; 2.65% in assay [4]; 1.48% in assay [5]; 1.95% in assay [6]. Moreover, the inhibition is -0.47% in assay [7]; 1.44% in assay [8]; 2.58% in assay [9]; -0.45% in assay [10]; 18.7% in [11]; -1.02% in assay [12]. In addition, the inhibition in assay [13] was 0.8%; in assay [14] it was -0.34%; in [15] it was 7.01%; in assay [16], 1.28%; in [17] it was 5.6%; in assay [18], 1.51%. For the same compound, the inhibition in [19] came out at 2.53%; in [20], 0.71%.
As to `CCn1c(-c2nonc2N)nc2c(C#CC(C)(C)O)nc(OC[C@H](N)c3ccccc3)cc21`, the inhibition was 4.82% in [1]; -2.25% in assay [2]; 1.52% in assay [3]; 0.63% in assay [4]; 2.99% in assay [5]; 1.45% in assay [6]. Further, the inhibition in [7] amounted to 2.95%; in [8] it was 2.28%; in assay [9], 27.3%; in assay [10], 4.68%; in assay [11], 35.4%; in assay [12] it was 1.25%. Further, the inhibition in assay [13] was 18.4%; in assay [14] it was 17.7%; in assay [15], 82.1%; in assay [16], 1.77%; in assay [17], 2.97%; in assay [18] it was 3.54%. The results for the inhibition in assay [19] and in [20] were 2.92% and 1.39%, respectively.
For the compound `COC(=O)c1sc(-n2cnc3cc(OC)c(OC)cc32)cc1OCc1ccccc1C(F)(F)F`, the inhibition in assay [1] is 1.94%; in [2], 2.16%; in assay [3], 0.62%; in assay [4], 1.81%; in [5] it was 1.73%; in assay [6], 4.86%. Further, the inhibition in assay [7] came to 5.46%; in assay [8], 2.71%; in assay [9], 6.82%; in assay [10] it was 2.38%; in assay [11], 3.04%; in assay [12], 2.41%. Besides, the inhibition in [13] came to 4.85%; in [14], 4.31%; in assay [15] it was 12.6%; in [16], 3.55%; in assay [17], 3.3%; in assay [18], 0.22%. The figures for the inhibition in [19] and in assay [20] were -0.04% and -1.89%, respectively.
As to `CCn1c(-c2nonc2N)nc2c(C#CC(C)(C)O)ncc(OC3CCNCC3)c21`, the inhibition in assay [1] worked out at 5.68%; in assay [2] it was 0.06%; in assay [3], 3.29%; in [4], 1.3%; in assay [5] it was 3.78%; in assay [6] it was 3.98%. Besides, the inhibition in assay [7] was determined as 4.41%; in [8], 20.8%; in assay [9], 74.1%; in assay [10], 21.2%; in [11] it was 77.7%; in assay [12], 14%. Further, the inhibition worked out at 62.1% in [13]; 21.2% in [14]; 76.4% in [15]; 1.74% in assay [16]; 2.25% in assay [17]; 2.54% in [18]. Further, the inhibition in assay [19] came out at 2.87%; in assay [20], 19.3%.
For `CS(=O)(=O)CCNCc1ccc(-c2ccc3ncnc(Nc4ccc(OCc5ccccc5)c(C(F)(F)F)c4)c3c2)o1`, the inhibition in assay [1] worked out at 10.9%; in [2] it was 7.37%; in assay [3] it was 2.23%; in [4], 4.99%; in assay [5], 3.73%; in [6] it was 8.97%. Also, the inhibition turned out to be 10.7% in assay [7]; 2.72% in [8]; 4.11% in assay [9]; 3.87% in assay [10]; 4.16% in assay [11]; 2.86% in assay [12]. The inhibition was 3.74% in assay [13]; 2.98% in assay [14]; 2.19% in assay [15]; 2.1% in [16]; 3.92% in assay [17]; -0.02% in assay [18]. For the same compound, the inhibition in [19] was determined as 4.64%; in [20], 0.21%.
As for `FC(F)(F)c1cccc(-c2nn3ncccc3c2-c2ccnc(Nc3ccc4c(c3)OCCO4)n2)c1`, the inhibition is 4.46% in assay [1]; 0.29% in assay [2]; -0.51% in [3]; 0.54% in assay [4]; 0.88% in assay [5]; 12.3% in assay [6]. The inhibition in assay [7] is 31.9%; in assay [8] it was 2.64%; in [9], 3.63%; in assay [10], 2.14%; in [11], 3.45%; in assay [12], 0.66%. The inhibition was 1.99% in assay [13]; 1.43% in assay [14]; 4.99% in assay [15]; 1.74% in assay [16]; 3.33% in assay [17]; 0.83% in [18]. Moreover, the inhibition in assay [19] was 1.61%; in assay [20], -1.11%.
